# Only some compounds are listed: those with a hit (about 7% of all), similar ones and a draw of the others.
# ATXN2 expr inh: Primary qHTS for Inhibitors of ATXN expression. 0.72% of 360,000 active. Potency, µM (titrated, usually from 57 µM), for the others: at the top dose activity change, negative = inhibition, most hits filed as inhibitors. HEK-293 ATXN2-luciferase reporter, luminescence, 24 h; note: potency is the fitted concentration of half-maximal effect; % is set by controls: 0 for no effect and ±100 for the full control effect; nearly all actives have a fitted effect of over 55% in size
#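 qHTS (up to 57 uM final) was run with 24 h compound exposure of reporter cells at 37 °C. Each well was multiplexed: SteadyGlo luminescence measured ATXN2-luciferase expression after a fluorogenic Gly-Phe-AFC viability readout (25 uM final).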
# IL1B secr inh: qHTS for Inhibitors of Inflammasome Signaling: IL-1-beta AlphaLISA Primary Screen; activity change, % at 57.5 µM; 4.7% of 360,000 active; AID 743279, 2014; THP-1 LPS/ATP IL-1B secretion, AlphaLISA, 16 h; active compounds read low; in the data active = activity change below about -50%; inconclusive = mostly about -30% to -49%; note: % is set by controls: 0 for no effect and ±100 for the full control effect
#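 THP-1 cells pretreated 1 hr with compounds (up to 57.5 uM final), then stimulated with LPS (250 ng/mL final) plus ATP (1.25 mM final); secreted IL-1B measured by AlphaLISA after 16 hr, decreased signal indicating inhibition.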
# DRD3 antagonist: qHTS of D3 Dopamine Receptor Antagonist: qHTS | 2.5% of 360,000 active | AID 652054, 2013 | max response, negative = inhibition, % | D(3) dopamine receptor (Homo sapiens), P35462 | D3R cells, DiscoveRx beta-arrestin luminescence, antagonist mode; active compounds read low; in the data active = max response below about -50%; inconclusive = no clear call, values can overlap the other calls; note: % is set by controls: 0 for no effect and ±100 for the full control effect
# Target sequence (P35462 whole entry, looked up): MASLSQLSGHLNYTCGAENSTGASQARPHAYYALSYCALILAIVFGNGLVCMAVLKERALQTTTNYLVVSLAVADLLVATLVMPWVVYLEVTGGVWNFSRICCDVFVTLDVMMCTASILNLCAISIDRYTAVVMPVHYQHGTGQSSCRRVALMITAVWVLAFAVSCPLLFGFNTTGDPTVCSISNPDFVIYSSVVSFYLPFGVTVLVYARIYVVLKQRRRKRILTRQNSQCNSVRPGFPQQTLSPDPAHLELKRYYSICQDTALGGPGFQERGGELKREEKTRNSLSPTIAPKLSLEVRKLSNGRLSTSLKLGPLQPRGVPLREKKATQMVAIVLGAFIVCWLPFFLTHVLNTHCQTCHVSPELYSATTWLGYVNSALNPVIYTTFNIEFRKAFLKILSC
#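 Cells expressing the human receptor were seeded at 1500 cells/well, incubated overnight at 37 degrees C in 5% CO2, then exposed to library compounds with dopamine controls for 90 minutes at 37 degrees C before luminescent detection.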
# ATXN viability: Viability Counterscreen for Primary qHTS for Inhibitors of ATXN expression. Potency, µM (doses to about 56.7 µM), most hits filed as cytotoxic. AID 651635, 2014. S2 cells (HEK-293 line with an ATXN2-luciferase reporter) viability, CellTiter-Fluor protease fluorescence, 24 h. 0.49% of 400,000 active; note: potency is the fitted concentration of half-maximal effect; nearly all actives have a fitted effect of over 40% in size
# a7 integrin act: qHTS for Activators of Integrin-Mediated Alleviation for Muscular Dystrophy; alpha7betagal myoblasts, beta-gal FDG fluorescence, 48 h; 0.064% of 350,000 active; AID 624291, 2012; Potency, µM (doses to about 38.3 µM), for inactives: top-dose activation, actives largely listed as activators;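 note: potency is the fitted concentration of half-maximal effect; 100% = response of the positive control SU9516; nearly all actives have a fitted effect of over 60% in size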
#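 alpha7betagal+/- myoblasts (passage 13, 250/well) treated 48 h at 37C with compounds at 1:260 dilution of DMSO stock. Lysed, then beta-galactosidase activity read as FDG fluorescence (ex 480/em 540) after 30 min, with pre-read for autofluorescence.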
# D3 ag: qHTS of D3 Dopamine Receptor Agonist: qHTS | D(3) dopamine receptor (Homo sapiens), P35462 | D3R DiscoveRx beta-arrestin cells, luminescence, 90 min | max activation, % | 0.58% of 410,000 active; in the data active = max activation above about 30%; note: 0% is about no effect
#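 Agonist-mode cell screen: cells plated at 1500/well and incubated overnight at 37 °C, then exposed to library compounds for 90 min at 37 °C. Detection reagent was added for 30–60 min at room temperature, and luminescence was read.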
# An asterisk follows results filed as active; i = inactive; ? = inconclusive; · = no result shown. Unless noted, calls come from the whole dose curve; as a rule, active = well fitted curve in the direction sought with a large enough effect; inconclusive = small, poorly fitted or top-dose-only effect, or another doubt; inactive = no such curve, though single readings can be large; an effect the other way counts as inactive or inconclusive.
SMILES,ATXN2 expr inh,IL1B secr inh,DRD3 antagonist,ATXN viability,a7 integrin act,D3 ag
COC(=O)c1ccccc1NC(=S)NC(NC(=O)COc1ccccc1)C(Cl)(Cl)Cl (centres undefined),-3%,-77*,?,i,7%,5
O=C(Nc1ccccc1)N1C2CCC1CC(O)(c1cccnc1)C2 (centres undefined),0%,-10,-15,i,-17%,-13
Cc1cccc(Cl)c1OCCN1CCCC1,0%,-18,?,i,-4%,-10
COc1cccc(C(=O)NC2CC3CCCC(C2)N3CC(=O)Nc2ccc(N(C)C)cc2)c1 (centres undefined),-24%,33,8,?,-11%,-2
CC(C)(C)OC(=O)NCc1ccc(NC(=O)c2nc[nH]c2C(=O)N[C@@H](Cc2ccccc2)C(=O)OCc2ccccc2)cc1,?,-65*,32,·,-35%,31*
O=C(O)CCN1C(=O)c2ccc(NC(=O)CSc3ccc(Cl)cc3)cc2C1=O,-9%,23,2,i,-1%,2
COc1ccc(C)cc1NC(=O)CCNS(=O)(=O)c1ccc2c(c1)CC(C)N2C(C)=O (centres undefined),6%,34,0,i,-7%,1
Cc1ccccc1NS(=O)(=O)c1ccc(C2CNC(=O)C2)cc1 (centres undefined),-1%,-12,-104*,i,?,-4
CN(Cc1ccccc1F)c1nc(-c2cccnc2)nc2ccccc12,-16%,-76*,4,i,-30%,24
CCCC(=O)Nc1sc(C(=O)OC)c(C)c1C(N)=O,7%,16,-125*,i,-25%,-2
O=C(Nc1nc2c(s1)CCCC2)c1cc(-c2ccncc2)nc2ccccc12,6%,15,?,i,4%,-28
CC[n+]1ccccc1/C=C/c1ccc(N(C)C)cc1,?,-57*,-13,?,-29%,0
Cc1cc(C)n(Cc2cccc(C(=O)NCC3Cc4cccc(-c5ncccn5)c4O3)c2)n1 (centres undefined),·,·,·,i,·,·
COc1ccc(CCC(C)NCc2cc(OC)cc(OC)c2)cc1 (centres undefined),-19%,-17,13,i,0%,-6
Cc1cc(Cl)ccc1OC(C)C(=O)Nc1ccc([N+](=O)[O-])cn1 (centres undefined),-8%,-69*,-12,i,22%,1
COP(=O)(OC)OC(c1ccc(Cl)cc1)P(=O)(OC)OC (centres undefined),13%,·,·,i,·,84*
O=C(O)c1ccc2c(c1)N(Cc1ccccc1)C(=O)c1ccccc1S2,6%,25,12,i,-3%,3
O=C(/C=C/c1ccccc1)NC(=O)c1ccccc1O,·,-58*,-11,i,0%,-10
CCOc1ccc(C(=O)Nc2ccc(S(=O)(=O)N3CCCCC3c3cccnc3)cc2)cc1 (centres undefined),18µM*,·,·,?,·,-5
COc1cc(NC(=O)c2cc3ccccc3cc2OC)ccc1NC(=O)c1cccs1,?,-69*,72,i,40%,6
CC(O)c1nc(C(C)O)n(CC(=O)c2ccccc2)n1 (centres undefined),0%,15,17,i,11%,26
O=C(/C=C/c1ccccc1)CC(O)(c1ccccc1)C(F)(F)C(F)F (centres undefined),?,-97*,-25,?,-60%,-20
Cn1cccc1/C=N/n1c(-c2ccccc2)n[nH]c1=S,-5%,0,-98*,i,1%,-6
O=C(CSc1cccc[n+]1[O-])Nc1ccccc1Oc1ccccc1,-43%,-102*,?,i,-64%,-10
Cc1c(Cl)c(C(=O)NNC(=S)Nc2ccccc2)nn1C,24%,4,11,i,0%,2
SMILES,ATXN2 expr inh,IL1B secr inh,DRD3 antagonist,ATXN viability,a7 integrin act,D3 ag
Cc1ccc(C)c(OCc2cc(C(=O)N3CCOCC3)no2)c1,·,-3,11,i,-12%,4
Clc1cccc(Cl)c1OCCCCN1CCCCC1,-10%,-3,11,i,-33%,-11
Cc1oc(-c2ccc(Cl)cc2)nc1CS(=O)CC(=O)NCCCN1CCCC(C)C1 (centres undefined),-19%,?,5,i,-78%,-8
O=c1c2ccccc2oc2cc(NCCCN3CCOCC3)ccc12,1%,-51*,19,·,14%,-8
COc1ccccc1C1CCN(C(=O)c2cccs2)CC1,-9%,-53*,3,i,-15%,6
CCOc1ccc(N2C(=O)C3CCCN3C2=O)cc1 (centres undefined),6%,2,18,i,16%,5
Cc1ccc(-n2cc(CNCCCn3ccnc3C)c(-c3ccc(F)cc3)n2)cc1,-22%,-84*,-7,?,-66%,-8
O=C1N/C(=N/N=C/c2ccccc2O)SC1Cc1ccc(F)cc1 (centres undefined),8.9µM*,132,-56*,?,-61%,-17
Cc1ccc(OCC(O)CNC2CCCC2)c(C)c1 (centres undefined),·,-8,11,?,-26%,-2
Cc1ccccc1Cn1nnc(C(=O)Nc2ccc3c(c2)OCCO3)c1N,43%,?,-4,i,-18%,-9
CCc1ccc(NC(=O)CN2CCCN(S(=O)(=O)c3ccc(F)cc3)CC2)cc1,-12%,-59*,-16,i,-4%,-22
C=CCNCCOc1ccc(C)cc1[N+](=O)[O-],-2%,-21,-72*,i,?,-13
COc1ccccc1-c1cc(C(F)(F)F)nc(S(=O)(=O)CCCC(=O)Nc2ccc(F)c(Cl)c2)n1,1%,·,·,i,·,-13

# Screening data (PubChem)
